PMK inhibit – S. pneumoniae PMK inhibition; AID 539; 0.49% of 65,000 active; inhibition, % at 10 µM; purified PMK, PK/LDH-coupled NADH absorbance 340 nm;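 active = top-ranked compounds by inhibition in the single 10 µM screen, taking a fixed number of the strongest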
Fluor 339 460 – intrinsic fluorescence of library compounds, ex339/em460 – biochemical, MLSMR library, data from DPM-DC assay, artefact control, profiling panel; fluorescence fold increase at 10 µM; compound autofluorescence, ex339/em460 nm, NADH buffer; stronger effect = higher value; 1 = no-compound wells, NADH background; 5.5% of 65,000 active; AID 709;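 active = at 10 µM, mean starting fluorescence two-fold or more over control wells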;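 note: signal is the first read of a kinetic run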
NADH coupling – blocks coupling enzymes of NAD/NADH assays; IC50, µM (series often up to 10 µM); AID 774; 0.02% of 65,000 active; coupled PK/LDH NADH assays, four targets;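 active = single-dose screening hits from any of four coupled enzyme assays that gave an IC50 when retested across doses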;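 note: the DPM-DC format reads NADH fluorescence rather than 340 nm absorbance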
Spn DPM-DC inh – S. pneumoniae DPM-DC inhibition; purified DPM-DC, PK/LDH coupled NADH fluorescence; calls only at 10 µM; 0.49% of 65,000 active; AID 556;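 active = the 320 compounds with the highest percent inhibition in the single-dose primary screen, excluding strongly autofluorescent ones, cut at about 32% in these data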;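 note: kinetic rate of NADH fluorescence loss reporting ADP formed by the decarboxylase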
Abs 340nm – compound absorbs light at 340 nm. compound absorbance at 340 nm, fold over control. fold change at 10 µM. 65,000 tested, under 10 active. AID 708;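 active = at 10 µM dose, initial 340 nm absorbance at least 2 fold that of control wells; inactive = change under 2 fold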;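 note: initial absorbance extrapolated from kinetic A340 decline of NADH oxidation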
MK inhibit – inhibitors of Streptococcus pneumoniae mevalonate kinase; purified MK, PK/LDH-coupled NADH absorbance 340 nm; inhibition, % at 10 µM; 0.48% of 65,000 active; AID 555;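 active = ranked among the strongest by inhibition in the single 10 µM screen, a fixed top-ranked set picked for dose follow-up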
Hits are given with their value; n = inactive; x = not tested or not shown; + = active, no number. Sampled rows, rich in hits. Any-hit rate of the full collection: about 6.3%.

SMILES	PMK inhibit	Fluor 339 460	NADH coupling	Spn DPM-DC inh	Abs 340nm	MK inhibit
NC(=O)c1nsc(C(=O)N(CC(=O)NCc2ccc3c(c2)OCO3)C2CCCCC2)c1N	n	2.86	n	n	n	n
CC(=O)c1cccc(NC(=O)Nc2cccnc2)c1	n	n	n	+	n	n
CN(C)Cc1nc2ccccc2c(=O)n1Cc1nc(-c2cc3ccccc3o2)cs1	n	n	n	+	n	n
COc1ccc(NC(=O)c2cnc3sccn3c2=O)cc1OC	n	n	n	n	n	n
CCc1cc2c(NCCN3CCCCC3)ncnc2s1	n	n	n	n	n	n
N#Cc1ccsc1NC(=O)COc1ccc(-c2nnco2)cc1	n	n	n	n	n	n
CCOC(=O)CN1C(=O)C(O)(CC(=O)c2cccc(OC)c2)c2ccccc21 (stereo not drawn)	n	n	n	n	n	n
Cn1cnnc1SCC(=O)c1cc2ccccc2oc1=O	n	n	n	n	n	n
COc1ccc2[nH]c(=O)c(CN(Cc3ccccc3OC)Cc3nnnn3CC3CCCO3)cc2c1 (stereo not drawn)	n	2.3	n	n	n	n
Nc1[nH]nc2nc(N3CCCC3)nc(-c3ccccc3)c12	n	n	n	n	n	n
CCC(=O)Nc1nnc(Sc2ccc(N(C)C)cc2)s1	n	n	n	+	n	n
COc1ccccc1-c1nc(C#N)c(N2CCN(C(c3ccccc3)c3ccccc3)CC2)o1	n	3.85	n	x	n	n
CN(C)S(=O)(=O)c1cc(S(=O)(=O)N(C)C)c(Cl)cc1N	n	n	n	n	n	n
CCOC(=O)c1[nH]c2ccc(OC)cc2c1NC(=O)CCN1CCCC(C)C1 (stereo not drawn)	n	2.2	n	x	n	x
COc1ccc(-c2coc3cc(O)ccc3c2=O)cc1OC	n	3.62	n	+	n	n
COC(=O)c1oc2nc(C)cc(C)c2c1N	n	3.9	n	x	n	n
Cc1cc2n(n1)C(c1sccc1C)Nc1c(C)cccc1-2 (stereo not drawn)	n	2.06	n	n	n	n
O=C(Cc1ccccc1)Nc1ccc2oc(-c3ccncc3)nc2c1	n	3.9	n	x	n	n
CC(=O)c1cccc(NC(=O)c2cc(C(C)C)on2)c1	n	n	n	n	n	n
N=c1c(S(=O)(=O)c2ccccc2)cc2c(=O)n3ccccc3nc2n1Cc1ccco1	n	4.01	n	x	n	n
N#Cc1nc(-c2ccc(Cl)cc2)oc1NCc1cccc2c1OCO2	n	3.8	n	x	n	n
CC(Sc1nnc(C2CCCCC2)n1N)C(=O)NCc1ccc2c(c1)OCO2 (stereo not drawn)	n	n	n	n	n	n
COc1ccccc1C1c2c(oc3ccc(Cl)cc3c2=O)C(=O)N1c1cc(C)on1 (stereo not drawn)	n	n	n	n	n	n
CCOC(=O)N1CCC(Nc2c(N3CCN(c4cccc(C(F)(F)F)c4)CC3)c(=O)c2=O)CC1	n	n	n	n	n	n
O=C(Nc1cccc2ccccc12)c1cnccn1	25	n	n	n	n	n
SMILES	PMK inhibit	Fluor 339 460	NADH coupling	Spn DPM-DC inh	Abs 340nm	MK inhibit
Cc1oc(C(=O)O)cc1COc1ccc2c(C)cc(=O)oc2c1	n	2.1	n	n	n	n
COc1cc(NC(=O)c2cc(-c3ccco3)on2)c(OC)cc1Cl	n	4.6	n	x	n	n
Cc1ccc(S(=O)(=O)c2cc3c(=O)n4ccccc4nc3n(Cc3ccco3)c2=N)cc1C	n	3.51	n	x	n	n
COC(=O)c1ccccc1NC1OC(=O)c2ccccc21 (stereo not drawn)	n	3	n	n	n	n
CCOc1ccccc1CNC(=O)C1CCN(C(=O)c2sccc2-n2cccc2)CC1	n	n	n	n	n	n
CCN(CCCn1c(SCC#N)nc2ccccc2c1=O)c1ccccc1	n	n	n	n	n	n
Cc1cc(N2CCCCC2)n2nc(C)c(-c3ccccc3)c2n1	n	n	n	n	n	n
CCOc1ccc(S(=O)(=O)NCc2ccco2)c2ccccc12	n	n	n	n	n	n
CC(=O)n1cc(Nc2ccccc2C(=O)O)c2ccccc21	n	2.23	n	x	n	n
O=C(O)C1=C(C(=O)Nc2ccc(F)c(Cl)c2)CCCC1	25	n	n	n	n	n
COc1ccc2[nH]c(C)c(CN3CCCCC3)c(=O)c2c1	n	2.8	n	n	n	n
O=C(NCc1ccccc1)N1CCn2c(nc3ccccc32)C1	n	n	n	n	n	n
Fc1cc2nc(-c3ccncc3)[nH]c2cc1F	n	2.2	n	x	n	n
Cc1nonc1NC(=O)c1ccc(Cl)c(S(=O)(=O)N2CCCCC2)c1	n	n	n	n	n	n

Screening data as filed in PubChem BioAssay.
